# Data: PubChem BioAssay (EPA / NIEHS)
# Records with an inconclusive call do not appear. The source made the active and inactive calls. The calls were made as follows: active = hit-call score of the fitted dose curve at least 0.9, where 1 is the maximum; inconclusive = response in the unintended direction; inactive = score below 0.9.
# Biological target: rat Monoamine Oxidase, MAO-B, Peripheral (MAOBP), Maob (gene 25750) (UniProt P19643)
# Test: NVS_ENZ_rMAOBP: NovaScreen (NVS) Enzymatic Assay for rat Monoamine Oxidase, MAO-B, Peripheral (MAOBP) (AID 2283242)
# rat Monoamine Oxidase, MAO-B, Peripheral (MAOBP), Maob (gene 25750), sequence (P19643 whole entry, looked up): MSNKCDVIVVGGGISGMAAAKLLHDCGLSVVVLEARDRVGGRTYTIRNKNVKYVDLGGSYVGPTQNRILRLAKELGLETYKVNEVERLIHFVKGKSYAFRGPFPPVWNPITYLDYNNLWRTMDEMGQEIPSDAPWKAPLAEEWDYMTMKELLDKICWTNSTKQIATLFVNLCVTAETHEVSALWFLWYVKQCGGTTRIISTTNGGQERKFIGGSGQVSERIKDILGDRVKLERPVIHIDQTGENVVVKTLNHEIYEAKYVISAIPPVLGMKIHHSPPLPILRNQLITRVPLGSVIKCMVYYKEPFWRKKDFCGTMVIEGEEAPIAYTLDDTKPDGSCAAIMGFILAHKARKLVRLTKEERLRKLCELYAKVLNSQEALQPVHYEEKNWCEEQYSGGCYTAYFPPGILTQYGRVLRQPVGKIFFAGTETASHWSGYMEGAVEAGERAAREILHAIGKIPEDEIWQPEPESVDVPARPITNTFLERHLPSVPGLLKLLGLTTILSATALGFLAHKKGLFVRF
Structure (SMILES),AC50,outcome
COC(=O)c1ccc(CNS(C)(=O)=O)cc1S(=O)(=O)NC(=O)Nc1nc(OC)cc(OC)n1,35.5 µM (active),–
CC1=C(/C=C/C(C)=C/C=C/C(C)=C/C(=O)O)C(C)(C)CCC1,–,inactive
O=c1[nH]sc2ccccc12,19.2 µM (active),–

# System: rat Monoamine Oxidase, MAO-A, Central (MAOAC), gene 29253
# Test: NVS_ENZ_rMAOAC: NovaScreen (NVS) Enzymatic Assay for rat Monoamine Oxidase, MAO-A, Central (MAOAC) (AID 2283243);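 also: potency refers to inhibition seen as signal drop below DMSO baseline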
# Procedure, shortened: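 Lysate-based radiometric enzyme assay using rat brain tissue; 1.5 h treatment; 25 uM single-point duplicate screen, concentration-response follow-up; loss of signal versus DMSO.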
Structure (SMILES),AC50,outcome
c1ccc2cc3ccccc3cc2c1,25 µM (active),–
Nc1cccc(N)c1,4.33 µM (active),–
Cc1ccc2sc3cccc(C)c3c2c1,–,inactive
Oc1ccc(Nc2ccccc2)cc1,17.7 µM (active),–
O=C(c1ccccc1)c1ccc(O)cc1O,21 µM (active),–
CN1CN(C)CN(C)C1,–,inactive
CCCCCCCCCCCCCCCC[N+](C)(C)Cc1ccccc1,–,inactive
C=Cc1cccc(C)c1,–,inactive
Oc1cccc2c(O)cccc12,25 µM (active),–
COc1ccc2nc(N)sc2c1,9.33 µM (active),–
CCOC(=O)C(C)Oc1ccc(Oc2nc3ccc(Cl)cc3o2)cc1 (stereo not drawn),–,inactive
CCOC(=O)[C@H](C)Oc1ccc(Oc2nc3ccc(Cl)cc3o2)cc1,17.4 µM (active),–
Nc1ccc(Oc2cccc(Oc3ccc(N)cc3)c2)cc1,22.7 µM (active),–
Oc1cccc2ccccc12,15.4 µM (active),–
CCCCCCCCCCCC[N+](C)(C)C,25 µM (active),–
CC(=O)Nc1ccc(N=Nc2cc(C)ccc2O)cc1,0.0709 µM (active),–
C=CC(=O)OCCN(CC)CC,–,inactive
Nc1ccc(Cl)c([N+](=O)[O-])c1,12.8 µM (active),–
CCNc1nc(N)nc(Cl)n1,37.6 µM (active),–
O=c1c2ccccc2oc2ccccc12,7.58 µM (active),–
O=[N+]([O-])c1ccc(O)cc1C(F)(F)F,21.1 µM (active),–

# Biological target: rat Corticotropin Releasing Factor Receptor (CRF), Crhr1 (gene 58959) (UniProt P35353)
# Sequence (P35353 whole entry, looked up): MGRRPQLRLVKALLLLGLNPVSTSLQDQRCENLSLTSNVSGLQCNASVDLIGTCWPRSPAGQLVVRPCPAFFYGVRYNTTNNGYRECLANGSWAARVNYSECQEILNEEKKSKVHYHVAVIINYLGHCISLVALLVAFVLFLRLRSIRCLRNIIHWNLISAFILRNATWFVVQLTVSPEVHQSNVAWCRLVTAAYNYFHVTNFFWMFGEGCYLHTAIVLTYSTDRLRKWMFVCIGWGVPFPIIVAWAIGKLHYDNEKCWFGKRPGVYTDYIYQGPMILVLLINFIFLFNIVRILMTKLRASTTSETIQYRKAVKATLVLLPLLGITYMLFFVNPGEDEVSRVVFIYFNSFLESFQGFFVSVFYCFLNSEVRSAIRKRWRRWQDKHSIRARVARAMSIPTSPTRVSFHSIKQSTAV
# Test: NVS_GPCR_rCRF: NovaScreen (NVS) G Protein-Coupled Receptor Assay for rat Corticotropin Releasing Factor Receptor (CRF) (AID 2283300)
# Procedure, shortened: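 Single-concentration (25 uM, duplicate) radioligand binding on rat cortical membrane preparations, counted by scintillation after 2 h. Activity scored as signal loss relative to DMSO negative control.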
Structure (SMILES),outcome,AC50
Cc1cc(C)c(O)c(C)c1,inactive,–
CCC(C)(C)C1CCC(O)CC1 (stereo not drawn),inactive,–
C[C@]12CC[C@@H]3c4ccc(O)cc4CC[C@H]3[C@@H]1CCC2=O,inactive,–
O=c1[nH]sc2ccccc12,–,17 µM (active)
OCCO,inactive,–
CCNc1nc(N)nc(Cl)n1,inactive,–

# Biological target: human Neonicotinoid receptor (NNR), CHRNA2 (gene 1135) (UniProt Q15822)
# Sequence (Q15822 whole entry, looked up): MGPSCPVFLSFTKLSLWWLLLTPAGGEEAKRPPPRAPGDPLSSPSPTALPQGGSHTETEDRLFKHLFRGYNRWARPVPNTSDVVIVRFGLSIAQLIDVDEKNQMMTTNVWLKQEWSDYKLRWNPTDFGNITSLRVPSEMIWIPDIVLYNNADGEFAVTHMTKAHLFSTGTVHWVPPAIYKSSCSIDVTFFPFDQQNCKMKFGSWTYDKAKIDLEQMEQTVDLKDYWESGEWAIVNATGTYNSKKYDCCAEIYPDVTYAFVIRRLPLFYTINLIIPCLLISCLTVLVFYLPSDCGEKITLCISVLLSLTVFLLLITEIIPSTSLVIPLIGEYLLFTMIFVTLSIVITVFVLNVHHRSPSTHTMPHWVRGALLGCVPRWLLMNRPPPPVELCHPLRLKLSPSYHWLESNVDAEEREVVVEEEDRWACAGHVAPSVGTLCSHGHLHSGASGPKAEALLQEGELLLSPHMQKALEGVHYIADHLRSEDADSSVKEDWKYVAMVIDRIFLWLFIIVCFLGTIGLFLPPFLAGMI
# Test: NVS_LGIC_hNNR_NBungSens: NovaScreen (NVS) Ligand-Gated Ion Channel Assay for human Neonicotinoid receptor (NNR) (AID 2283313)
# Procedure, shortened: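 Compounds first screened in duplicate at 25 uM, then actives re-tested in single-replicate dose series up to 50 uM. Binding measured as displacement of specific radioligand from neuroblastoma membrane receptors after 2 h, scintillation read on filters.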
row,Structure (SMILES),AC50
1,Cc1cc(SC2=C(O)C[C@@](CCc3ccc(N)cc3)(C(C)C)OC2=O)c(C(C)(C)C)cc1CO,13.1 µM (active)
2,CCCOC(=O)NCCCN(C)C,7.3 µM (active)
3,CCCCCCCCCCCC[N+](C)(C)C,13.3 µM (active)
